Screening data as filed in PubChem.
An excerpt weighted towards active compounds, which were near 4% of everything screened.
NALP1 inh = NALP1 inhibition | 280,000 compounds, 0.61% hits | S. cerevisiae NALP1/ASC/caspase-1 growth, X-gal OD620, 72 h | inhibition, % at 10 µM; in the data active means inhibition mostly above about 24%, no sharp cut-off; inactive means mostly below about 32%
TIM10 inh = inhibits growth of TIM10 yeast strain | S. cerevisiae TIM10 strain growth, BacTiter-Glo luminescence, 24 h | inhibition, % at 10 µM | 330,000 compounds, 1.4% hits;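 active means inhibition of 40% or more at the single tested concentration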;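 further: wild-type TIM10 isogenic control strain grown at permissive 25 °C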
tim10-1 inh = inhibits growth of tim10-1 mutant yeast; S. cerevisiae tim10-1 ts strain growth, BacTiter-Glo, 24 h; inhibition, % at 20 µM; 330,000 compounds, 2.2% hits; AID 463190;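 active means inhibition of at least 40%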;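 further: mutant grown at 25 °C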
tim23-1 inh = inhibits growth of tim23-1 mutant yeast; S. cerevisiae tim23-1 growth, BacTiter-Glo luminescence, 24 h; inhibition, % at 20 µM; 330,000 compounds, 1.3% hits;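 active means growth inhibition of the mutant yeast at or above 50%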;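 further: temperature-sensitive mutant grown at 25 °C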
NLRP3 yeast inh = blocks the NALP3 inflammasome reconstituted in yeast; AID 2825; 330,000 compounds, 0.39% hits; inhibition, % at 10 µM; Yeast reconstituted NLRP3/ASC/caspase-1, beta-gal luminescence, 24 h;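 active means inhibition of 50% or more; inactive means inhibition below 50%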
tim10 confirm = confirmation of TIM10 yeast growth inhibitors. shares compounds with TIM10 inh. S. cerevisiae tim10 strain growth, BacTiter-Glo luminescence, 24 h. inhibition, % at 10 µM. 4,600 compounds, 63% hits;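 active means inhibition of yeast growth at or above a set limit in either of two replicates at 10 µM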; further: this counterscreen used the strain with wild-type TIM10
Of the large screens only hits and unclear results are named; the others gave an inactive call (follow-up assays come after a bar, where shown).

O=C(c1ccc([N+](=O)[O-])o1)N1CCN(Cc2ccccc2)CC1	TIM10 inh 43 | tim10 confirm 38
COc1ccc(N2CCN(Cc3nc(N)nc(Nc4ccc(C)c(Cl)c4)n3)CC2)cc1	none
O=C(NN=C(c1ccccc1)c1ccccc1)C(CCl)C1CCCCC1 (stereo not drawn)	none (no result: NALP1 inh)
COc1ccc(NC(=O)/C(C#N)=C/c2ccc(Sc3nncn3C)c([N+](=O)[O-])c2)cc1	TIM10 inh 54 | tim10 confirm inactive
O=C(Nc1ccc(S(=O)(=O)N2CCCCCC2)cc1)c1ccco1	TIM10 inh 48 | tim10 confirm inactive
CC(C)(C)[C@H]1C=C(C(=O)O)O[C@@H](OCc2ccc(CO)cc2)C1	none (no result: NALP1 inh)
CC(OC(=O)CNS(=O)(=O)c1ccc2ccccc2c1)C(=O)N(C)c1ccccc1 (stereo not drawn)	none
Cc1cccc(OCc2nnc(SCC(=O)N3c4ccccc4CCc4ccccc43)o2)c1	none (no result: NALP1 inh)
CC(C)CCOP(=O)(c1ccc(N(C)C)cc1)C(O)c1ccc(C(C)C)cc1 (stereo not drawn)	none | tim10 confirm 36
CN(C)S(=O)(=O)c1cccc(NC(=S)NC(=O)C2CCCCC2)c1	TIM10 inh 41 | tim10 confirm 35
CC1CCN(CCNC(=O)C2CCCN(S(=O)(=O)c3cccc4nsnc34)C2)CC1 (stereo not drawn)	none
O=C(Nc1cccnc1)/C(N=Nc1cccnc1)=C(\O)c1ccccc1	none
Cc1ccc2c(c1)Cc1nc3ccccc3nc1-2	TIM10 inh 46 | tim10 confirm 51
COc1ccc(C(=O)Nn2cnc3scc(-c4cccs4)c3c2=O)c(O)c1	none (no result: NALP1 inh)
CC(C)CC(=O)NC(=S)Nc1cccc(NC(=O)c2ccccc2Cl)c1	TIM10 inh 45 | tim10 confirm 34
N=c1c(S(=O)(=O)c2ccc(Br)cc2)cc2c(=O)n3ccccc3nc2n1C1CCCCC1	none
Clc1ccc(CO/N=C2\CCCc3nonc32)cc1	none
Cc1ccc(NC(=O)CNC(C)c2ccccc2)cc1 (stereo not drawn)	none
CCc1nc2ccccc2n1CCc1ccccc1	none
Cc1cc(Cl)ccc1NC(=O)CCC(=O)N/N=C/c1cc([N+](=O)[O-])ccc1O	none
CCN(CC(=O)Nc1ccc2c(c1)OCCO2)C(=O)c1ccc(C)c(S(=O)(=O)N2CCOCC2)c1	none (no result: NALP1 inh)
COc1ccc(CCn2c(=N)c(S(=O)(=O)c3ccc(C)cc3)cc3c(=O)n4ccccc4nc32)cc1	none
COc1ccc(/C(N)=N/OC(=O)C2CCCCC2)cc1OC	none
CC(C)CCOP(=O)(c1ccc(N(C)C)cc1)C(O)c1ccccc1F (stereo not drawn)	TIM10 inh 50 | tim10 confirm 41
CCc1ccc2[nH]c(=O)c(C(c3nnnn3Cc3ccco3)N3CCC(C)CC3)cc2c1 (stereo not drawn)	TIM10 inh 40.7 | tim10 confirm inactive
O=[N+]([O-])c1ccc(/C=N/Nc2ccnc3cc(Cl)ccc23)o1	TIM10 inh 64 | tim10 confirm 71
O=C1CC(N2CCC(c3nc4ccccc4o3)CC2)C(=O)N1c1ccc(Cl)c(C(F)(F)F)c1 (stereo not drawn)	TIM10 inh 43 | tim10 confirm inactive
COc1ccc(NC(=O)c2cc3c(-c4ccc(OC)c(OC)c4)nn(C)c3s2)cc1OC	TIM10 inh 40.1 | tim10 confirm 26.9
Cc1ccc(NS(=O)(=O)c2ccc(NC(=O)c3ccc(Br)o3)cc2)c(C)c1	TIM10 inh 42 | tim10 confirm inactive
COCCCN(CCNC(=O)c1ccc(NC2=NC3CS(=O)(=O)CC3S2)cc1)Cc1ccco1 (stereo not drawn)	none
CC(C)(C)N1CC(C(=O)Nc2ccc(C#N)cc2)CC1=O (stereo not drawn)	none
O=C(Nc1ccc2oc(-c3ccccc3)nc2c1)c1ccc2c(c1)OCCO2	TIM10 inh 46 | tim10 confirm 52
C/C(=N\N=C(N)N)c1ccc(Cl)cc1Cl	none
O=C(CSc1ncn(-c2ccccc2)n1)c1cccs1	TIM10 inh 48 | tim10 confirm inactive
O=C(c1ccc(Cn2c(=S)[nH]c3ccccc3c2=O)cc1)N1CCN(c2ccccn2)CC1	TIM10 inh 73 | tim10 confirm inactive
CCOC(=O)c1c(C)[nH]c(C(=O)COC(=O)CNS(=O)(=O)c2ccc(C)cc2)c1C	TIM10 inh 71 (no result: NALP1 inh) | tim10 confirm inactive
CCOC(=O)Nc1cccc(NC(=O)c2cc(OC)cc(OC)c2)c1	TIM10 inh 41.3 | tim10 confirm inactive
O=C(Nc1cccc(S(=O)(=O)N2CCCC2)c1)c1ccco1	none (no result: NALP1 inh)
O=C(Nc1ccc2c(c1)CCC2)c1cc2ccccc2o1	TIM10 inh 56 | tim10 confirm inactive
CC(C)c1ccccc1NC(=S)NC1CCCCC1	TIM10 inh 46.2 | tim10 confirm inactive
Cc1cc2ncn(-c3ncnc4sc5c(c34)CCCC5)c2cc1C	none
c1ccc2[nH]c(NC3=NCCC3)nc2c1	TIM10 inh 40.7 | tim10 confirm inactive
O=C(/C=C/C(=O)N1CCc2ccccc2C1)N1CCc2ccccc2C1	none
COCCCN(C(=S)Nc1ccc(C)cc1Cl)C(C)c1ccncc1 (stereo not drawn)	none
CNS(=O)(=O)c1cc(S(=O)(=O)NC)c2cccc3c2c1NC3=O	none
CC(C)(C)c1ccc(-n2nc(C#N)c(Cl)cc2=O)cc1	TIM10 inh 48 | tim10 confirm 47
Cc1noc(C)c1S(=O)(=O)N1CCCN(C(=O)/C=C/c2ccccc2F)CC1	none (no result: NALP1 inh)
O=C1c2ccccc2CCCC12N=NCC2c1cccc2ccccc12 (stereo not drawn)	none
COc1ccccc1-c1coc2cc(O)cc(O)c2c1=O	TIM10 inh 42 | tim10 confirm inactive
CC(C)(C)c1ccc(OCCC(=O)OCC(=O)Nc2ccc(N3CCOCC3)cc2)cc1	none (no result: NALP1 inh)
CCOC(=O)N1CCN(C(=O)c2ccc3c(c2)sc2nc(-c4ccccc4)cn23)CC1	TIM10 inh 44.5 | tim10 confirm 52.8
Cc1ccc2ccc(C3C(=O)c4ccccc4C3=O)nc2c1	TIM10 inh 61 (no result: NALP1 inh) | tim10 confirm 66
COc1ccc(N(CC(=O)NCc2ccco2)C(=O)CCC(=O)Nc2nccs2)c(OC)c1	none
CSc1ccccc1NC(=O)C1CC(c2ccccc2Cl)=NO1 (stereo not drawn)	none
Fc1cccc(Cn2cc(C(=S)N3CCCCC3)c3ccccc32)c1	TIM10 inh 48 | tim10 confirm inactive
CCN(CC)Cc1c(C(=O)N/N=C/c2cccc(OCc3cccc(Cl)c3)c2)nnn1-c1nonc1N	none
COc1nnc(-c2ccc(C)c(S(N)(=O)=O)c2)c2ccccc12	none
N#CC(Nc1ccccc1)c1ccccc1OCc1ccccc1 (stereo not drawn)	TIM10 inh 42 | tim10 confirm inactive
O=C(O)c1ccc(Oc2ccc(S(=O)(=O)c3ccc(C(=O)O)c(C(=O)O)c3)cc2)cc1	none
C/C=C(/C)C(=O)OC1c2c(ccc3ccc(=O)oc23)OC(C)(C)C1OC(C)=O (stereo not drawn)	TIM10 inh 42.1 | tim10 confirm inactive
COc1ccc(C/C(N)=N/OC(=O)c2ccc(Cl)cc2)cc1	TIM10 inh 49 | tim10 confirm 59
COc1ccc(NC(=S)NC2CCCCC2)cn1	none
COc1ccc(C/C(N)=N/OC(=O)Cc2ccccc2)cc1	TIM10 inh 52 | tim10 confirm inactive
